# Records with an inconclusive call do not appear. Active and inactive are the calls of the source. Rule for the calls: active = hit-call score of the fitted dose curve at least 0.9, where 1 is the maximum; inconclusive = response in the unintended direction; inactive = score below 0.9.
# Test: Tanguay_ZF_120hpf_BRAI_legacy: (Legacy) Oregon State University Tanguay Lab 120 Hour Post-fertilization zebrafish Assay for Brain Malformation (AID 2283641)
# Experimental: Tanguay_ZF_120hpf_legacy is a whole embryo, multiplexed endpoint assay using zebrafish larvae exposed for 120 hours post fertilization on a 96-well plate.Tanguay_ZF_120hpf_BRAI_legacy is one of one assay component(s) measured or calculated from the Tanguay_ZF_120hpf_legacy assay. It is designed to make measurements of zebrafish development as detected with brightfield microscopy of developing zebrafish embryos.Data from the assay component Tanguay_ZF_120hpf_BRAI_legacy was analyzed into 1 assay endpoints. This assay endpoint, Tanguay_ZF_120hpf_BRAI_legacy, was analyzed in the positive analysis fitting direction relative to DMSO as the negative control and baseline of activity. Using a type of morphology reporter, gain-of-signal activity can be used to understand changes in developmentals as they relate to the whole embryo. To generalize the intended target to other relatable targets, this assay endpoint is annotated to the zebrafish development intended target family, where the subfamily is brain morphogenesis.
# Zebrafish husbandry: Tropical 5D wild-type adult zebrafish were housed in at an approximate density of 1000 per 100 gallon tank at the Sinnhuber Aquatic Research Laboratory, Oregon State University, Corvallis, OR. Each tank was kept at standard laboratory conditions of 28C on a 14-h light/10-h dark photoperiod in fish water consisting of reverse osmosis water supplemented with a commercially available salt (Instant Ocean). Spawning funnels were placed into the tanks the night prior, and embryos were collected and staged. […] Ten microliters of each row of dilution plate 2 was added to 2 exposure plates. The final DMSO concentration used was 0.64% (vol/vol). Thirty-two embryos were also exposed to 5uM trimethyltin chloride (positive control). Plates were sealed to prevent evaporation and foil covered to reduce light exposure and kept in a 28C incubator. Embryos were statically exposed until 120 hpf. At 24 hpf, embryos were assessed for photomotor response using a custom photomotor response analysis tool (PRAT) and for developmental toxicity endpoints (MO24: mortality at 24 hpf, DP: developmental progression, SM: spontaneous movement, and NC: notochord distortion). At 120 hpf, locomotor activity was measured using Viewpoint Zebralab and assessed for 18 endpoints. Zebrafish acquisition and analysis program (ZAAP), a custom program designed to inventory, acquire, and manage zebrafish data, was used to collect developmental endpoints as either present or absent (i.e., binary responses were recorded). If mortality occurred for an embryo (at either 24 or 120 hpf), the non-mortality endpoints were not measured.
Compound,outcome,AC50
COc1ccc(/C=C/S(=O)(=O)NC(=O)c2ccc(C)cc2Cl)cc1,inactive,
CCn1nc(Cc2ccccc2)cc1C1CCN(C[C@H]2C[C@H](N(C)[C@@H](C(=O)O)C(C)C)C[C@@H]2c2cccc(F)c2)CC1,inactive,
CC(C)CCCCCCCOC(=O)CCCCC(=O)OCCCCCCCC(C)C,inactive,
COC(=O)c1c(Cl)c(Cl)c(C(=O)OC)c(Cl)c1Cl,inactive,
CC(C)CC(C)(O)C#CC(C)(O)CC(C)C (stereo not given),inactive,
COc1cccc(-c2ccc(/C=C\CN3CCCCCC3)cc2Cl)c1,inactive,
CCCCCCCCO,inactive,
COCCOc1cc2cc(C(=O)NC3CCN(C(C)C)CC3)n(CC(=O)Nc3ccc(Cl)cn3)c2cn1,inactive,
CNS(=O)(=O)c1cc(C(=O)N2CCC(CCN3C4CCC3CC(n3c(C)nc5ccccc53)C4)(c3cccc(F)c3)CC2)c(Cl)cc1F (stereo not given),inactive,
CC1(C)C(=O)N(Br)C(=O)N1Br,inactive,
CCCCC(CC)COC(=O)CCCCCCCCC(=O)OCC(CC)CCCC (stereo not given),inactive,
Cc1ccc(C)c(O)c1,inactive,
CC1=CC(=O)CC(C)(C)C1,inactive,
O=C(OC[C@H]1O[C@@H](OC(=O)c2cc(O)c(O)c(OC(=O)c3cc(O)c(O)c(O)c3)c2)[C@H](OC(=O)c2cc(O)c(O)c(OC(=O)c3cc(O)c(O)c(O)c3)c2)[C@@H](OC(=O)c2cc(O)c(O)c(OC(=O)c3cc(O)c(O)c(O)c3)c2)[C@@H]1OC(=O)c1cc(O)c(O)c(OC(=O)c2cc(O)c(O)c(O)c2)c1)c1cc(O)c(O)c(OC(=O)c2cc(O)c(O)c(O)c2)c1,inactive,
Oc1ccc2c(c1)-c1ccccc1C2,inactive,
CCOc1cccc(-n2cc(C(=O)N3CCN(c4cc(C(=O)O)c5ccccc5c4)CC3)nc2-c2ccc(C)cc2)c1,inactive,
CC(=O)OCCC(C)C,inactive,
CCNc1ccccc1,inactive,
Clc1nc(Cl)c(Cl)c(Cl)c1Cl,inactive,
COCCOCCOCCOC,inactive,

Compound,outcome,AC50
C1=CCCC=CCCC=CCC1,inactive,
COc1ccc(-n2nc(C(F)F)cc2-c2ccc(S(C)=O)cc2)cc1 (stereo not given),,40.4 µM (active)
O=C1OC(=O)C2C3C=CC(C3)C12 (stereo not given),inactive,
CCOC(=O)CC(CC(=O)OCC)(OC(C)=O)C(=O)OCC,inactive,
O=c1n(CC2CO2)c(=O)n(CC2CO2)c(=O)n1CC1CO1 (stereo not given),inactive,
O=C1CCCCCN1,inactive,
Nc1ccc(Nc2ccccc2)cc1,,45.1 µM (active)
CC(C)c1cccc(C(C)C)c1N1C(=O)c2ccc(O)cc2C1=O,inactive,
COC(=O)c1ccccc1O,inactive,
Cc1ccc(O)cc1,inactive,
CC(C)=CCCC(C)CCO (stereo not given),inactive,
O=C(O)CC(O)C(=O)O (stereo not given),inactive,
CC(=O)OC[C@H]1O[C@@](COC(C)=O)(O[C@H]2O[C@H](COC(C)=O)[C@@H](OC(C)=O)[C@H](OC(C)=O)[C@H]2OC(C)=O)[C@@H](OC(C)=O)[C@@H]1OC(C)=O,inactive,
CC(O)CN(CCN(CC(C)O)CC(C)O)CC(C)O (stereo not given),inactive,
O=C(CCCCCCCCc1cccnc1)N1CCC(C=C(c2ccccc2)c2ccccc2)CC1,inactive,
CCCCCCc1ccc(O)cc1O,inactive,
C=CC(=C)CCC=C(C)C,inactive,
O=C(O)c1cccc(N(Cc2cccnc2)c2ccc(OC(F)F)c(OC(F)F)c2)c1,inactive,
COC(=O)CC(=O)OC,inactive,
CC(C)=CCC/C(C)=C\CO,inactive,
